The panel holds about 83,000 compounds, 20% with a hit somewhere; the sample as a whole holds those more often.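 How to read the values: 0–100, growth inhibition (40 = 60% inhibited); 0, no net growth; -100 to 0, cell death (-40 = 40% of starting cells died; -100 = all dead).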 Unmarked numbers belong to inactive results. Activity calls are given as the source filed them. How the source made its calls: active means growth percent below 10; inactive means the rest.
How the values were obtained:
Test in all cases: NCI-60 one-dose screen, 48 h (100 = growth as untreated, 0 = no growth, -100 = all killed)
Conditions in all cases: 10 µM unless noted
NCI-H23 lung = tested on: NCI-H23 lung
NCI-H322M lung = tested on: NCI-H322M lung
HOP-62 NSCLC = tested on: HOP-62 NSCLC
NCI-H460 lung = tested on: NCI-H460 lung
HOP-92 NSCLC = tested on: HOP-92 NSCLC
NCI-H522 lung = tested on: NCI-H522 lung
A549/ATCC NSCLC = tested on: A549/ATCC NSCLC
786-0 renal = tested on: 786-0 renal
COLO 205 colon = tested on: COLO 205 colon
DU-145 prostate = tested on: DU-145 prostate
K-562 leukemia = tested on: K-562 leukemia
MALME-3M melanoma = tested on: MALME-3M melanoma
MDA-MB-231 breast = tested on: MDA-MB-231 breast
RXF 393 renal = tested on: RXF 393 renal
SF-268 CNS = tested on: SF-268 CNS
SF-295 CNS = tested on: SF-295 CNS
SF-539 CNS = tested on: SF-539 CNS
UACC-257 melanoma = tested on: UACC-257 melanoma
M14 melanoma = tested on: M14 melanoma
HCT-15 colon = tested on: HCT-15 colon

Compound | growth (NCI-H23 lung) | growth (NCI-H322M lung) | growth (HOP-62 NSCLC) | growth (NCI-H460 lung) | growth (HOP-92 NSCLC) | growth (NCI-H522 lung) | growth (A549/ATCC NSCLC) | growth (786-0 renal) | growth (COLO 205 colon) | growth (DU-145 prostate) | growth (K-562 leukemia) | growth (MALME-3M melanoma) | growth (MDA-MB-231 breast) | growth (RXF 393 renal) | growth (SF-268 CNS) | growth (SF-295 CNS) | growth (SF-539 CNS) | growth (UACC-257 melanoma) | growth (M14 melanoma) | growth (HCT-15 colon)
Cc1sc2ncnc(Sc3nc4ccccc4[nH]3)c2c1C | 57% | -18.4% (active) | -62.6% (active) | -78.9% (active) | -12.1% (active) | -78.6% (active) | -55.1% (active) | -94.7% (active) | -74.6% (active) | -83.2% (active) | -47.4% (active) | -82.7% (active) | -79.5% (active) | -59.7% (active) | -78.3% (active) | -81.7% (active) | -95.5% (active) | -88.6% (active) | -78.9% (active) | -38% (active)
Nc1nonc1-n1nncc1-c1cccnc1 | 102% | 101% | 110% | 111% | 99.8% | 112% | 94.7% | 104% | 114% | 112% | 105% | 96.1% | 111% | 115% | 106% | 98.2% | 102% | 112% | 104% | 101%
COc1cc(/C=C2\CCC/C(=C\c3cc(CN4CCOCC4)c(O)c(OC)c3)C2=O)cc(CN2CCOCC2)c1O | 21.4% | 46.4% | 46.6% | 11.6% | 36.8% | 34.4% | 35.8% | 57.8% | 45.2% | 14.9% | 15.3% | 46.3% | 26.2% | 6.08% (active) | 42.3% | 59.6% | 32% | 64.7% | 36.7% | 21.9%
CCOC(=O)C1=C(C)N=c2s/c(=C\c3ccccc3O)c(=O)n2C1c1ccc(OC)c2ccccc12 (stereo not given) | 82.3% | 10.5% | 29.2% | -41.8% (active) | 4.78% (active) | -36.2% (active) | -21.1% (active) | 36% | -90% (active) | 43.5% | -48.4% (active) | -86.7% (active) | -38.9% (active) | -20.6% (active) | 37.6% | -83.5% (active) | -83.7% (active) | -85.8% (active) | -71.7% (active) | 1.84% (active)
CN1C(=O)N(C)C2Nn3c(s/c(=C\c4ccc(Cl)cc4Cl)c3=O)=NC21 (stereo not given) | 61.8% | 78.7% | 73.2% | 30.8% | 89.5% | 55.3% | 51.4% | 68.5% | 22% | 30.3% | 19.5% | 72.5% | 55.9% | 39.7% | 61.1% | 32.4% | 36% | 84.5% | 21% | 43.8%
COC(=O)/C(CCC=C(C)C)=C1\[C@@H](OC(C)=O)C[C@@]2(C)[C@H]1C[C@@H](O)[C@H]1[C@@]3(C)CC[C@H](NCc4ccccc4)[C@@H](C)[C@@H]3CC[C@@]12C | 81.4% | 91.5% | 84% | 45.1% | 48.8% | 80% | 59% | 55.4% | 50% | 74.8% | 11% | 68% | 63.6% | 49.6% | 64.1% | 85.7% | 70% | 75.4% | 49.8% | 31%
O=S(=O)(c1ccc(NC(=S)NC23CC4CC(CC(C4)C2)C3)cc1)N1CCCCC1 | 95.5% | 102% | 107% | 36.3% | -8.91% (active) | 74.3% | 72.5% | 92.3% | 119% | 41.4% | 7.73% (active) | 86.5% | 102% | 115% | 66.6% | 58.1% | 107% | 96.9% | 72.3% | 82.8%
COc1cccc2cc(N(C)c3nc(C)nc4ccsc34)ccc12 | 22.3% | 49.8% | 17.1% | 1.59% (active) | 8.89% (active) | -15.2% (active) | 7.7% (active) | 20.5% | -56.9% (active) | -4.03% (active) | 5.29% (active) | 52.5% | 28.9% | 40% | 21.7% | 3.17% (active) | -15.5% (active) | 37.7% | 9.85% (active) | 0.625% (active)
COC(=O)C1=Nc2ccc(F)cc2/C1=C/c1sc(=S)[nH]c1O | 28.6% | 29% | 18.6% | 3.2% (active) | 22.9% | -33.3% (active) | 17.7% | 9.99% (active) | -2.37% (active) | 11.9% | 8.26% (active) | 60.8% | 16.8% | 30.4% | 13.1% | 13.8% | -26.6% (active) | 45.9% | 2.31% (active) | 10.7%
O=C(Nc1ccc(Cl)cc1F)c1cc(Br)ccc1O | 4.02% (active) | 7.3% (active) | 1.76% (active) | 4.27% (active) | -12.8% (active) | -12.9% (active) | 7.61% (active) | 3.02% (active) | 51.5% | 17.2% | 8.83% (active) | -16.9% (active) | -26.1% (active) | 7.94% (active) | 13.6% | -48.3% (active) | 7.34% (active) | -15.8% (active) | 8.91% (active) | 4.84% (active)
O=c1cc(-c2ccccc2)oc2cc(OCc3cn(Cc4ccc(F)cc4)nn3)cc(OCc3cn(Cc4ccc(F)cc4)nn3)c12 | 29.2% | 43.5% | 12.4% | 2.98% (active) | -18% (active) | 17.6% | 23.2% | 1.13% (active) | 68.4% | 40% | 45.5% | 15.2% | 9.1% (active) | -8.05% (active) | 21.8% | 38.9% | -10.5% (active) | 46.4% | 56.8% | 73.5%
COC(=O)c1cc2c(n1Cc1ccccc1)-c1oncc1CCC2 | 81.5% | 114% | 72.9% | 94.7% | 75.3% | 39.1% | 49.3% | 92.3% | 55% | 102% | 17.8% | 49.5% | 64.2% | 73.7% | 86.8% | 74.7% | 69.1% | 76.2% | 57.5% | 40.9%
CCCN1C(=O)N(CCC)C2C1NN=c1s/c(=C3\C(=O)N(C(C)C)c4ccccc43)c(=O)n12 (stereo not given) | 76% | 78% | 41.9% | 35.3% | 27.1% | 22.4% | 43.9% | -6.03% (active) | 43.8% | 53.5% | 11.3% | 36.5% | 41.8% | 12.2% | 46.8% | 22.2% | 23.1% | 53.8% | 37.8% | 24.4%
NCCOc1ncccc1/C=C1\c2ccccc2-c2ccc([N+](=O)[O-])cc21 | -68.1% (active) | -23.4% (active) | -60.1% (active) | -46.1% (active) | -39.5% (active) | -20% (active) | -58.6% (active) | -85.8% (active) | -50.5% (active) | -34.4% (active) | 2.88% (active) | -80.4% (active) | -42.3% (active) | -88.6% (active) | -12.9% (active) | -36.6% (active) | -83% (active) | 5.4% (active) | -63.3% (active) | -26.4% (active)
Cc1ccc(Cn2c(N3CCC(C(=O)NCc4cccs4)CC3)nc3ccccc32)cc1 | 85.2% | 114% | 85% | 82.5% | 73.9% | 107% | 95% | 89.1% | 96.9% | 72.8% | -42.9% (active) | 63.6% | 71.3% | 80.7% | 72.3% | 97% | 88% | 119% | 31.5% | 87%
CCN1C(=O)N(c2ccccc2)C2NN=c3s/c(=C4\C(=O)N(C(C)C)c5ccccc54)c(=O)n3C21 (stereo not given) | 46.5% | 54.4% | 36.2% | 5.98% (active) | 95.7% | 14.7% | 21% | 28.3% | 2.82% (active) | 9.07% (active) | 10.6% | 65.2% | 32.9% | -6.1% (active) | 36.7% | 17.9% | -2.62% (active) | 76.4% | 10.9% | 17.7%
